# Source: PubChem
# Hits are enriched below; roughly 2% of the tested compounds scored in any of these assays.
# COUP-TFII inh – NR2F2 (human) inhibition, primary screen; P24468; HEK293T NGFI-A luciferase reporter, luminescence; inhibition, % at 8.6 µM; 0.7% of 370,000 active; AID 686940;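 active = inhibition above a per-plate cutoff, mean inhibition of test wells between control levels plus 3 SD, cut at about 38% in these data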;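 note: cells cotransfected with COUP-TFII expression vector driving the NGFI-A reporter; 0% = median of COUP-TF2 test wells and 100% = reporter-only cells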
# Target sequence (P24468 whole entry, looked up): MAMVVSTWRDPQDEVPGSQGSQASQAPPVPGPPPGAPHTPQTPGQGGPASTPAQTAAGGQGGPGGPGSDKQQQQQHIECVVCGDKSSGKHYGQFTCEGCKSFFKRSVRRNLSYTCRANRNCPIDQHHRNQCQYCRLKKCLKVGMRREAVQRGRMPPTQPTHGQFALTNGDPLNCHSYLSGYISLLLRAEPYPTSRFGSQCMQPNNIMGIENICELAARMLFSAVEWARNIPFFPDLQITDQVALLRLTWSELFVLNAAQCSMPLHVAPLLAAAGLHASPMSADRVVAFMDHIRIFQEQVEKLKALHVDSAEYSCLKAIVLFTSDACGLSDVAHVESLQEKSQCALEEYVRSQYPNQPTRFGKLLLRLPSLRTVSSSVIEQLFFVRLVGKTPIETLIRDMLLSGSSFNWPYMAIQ
# GalR3 antagonist – blocks the human galanin receptor 3; HEK293 GalR3-CNG cAMP membrane potential fluorescence; galR3 body fused to GalR1 C-terminus; inhibition, % at 3 µM; 0.44% of 360,000 active; AID 651719;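 active = inhibition above the screen-wide average plus 3 SD, cut at about 13% in these data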;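 note: forskolin and galanin both at EC90 stimulate the cells; cAMP rise reported by CNG channel membrane potential dye signal; 0% = forskolin plus galanin with DMSO and 100% = forskolin alone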
# 697 NFkB inh – lowers PMA/ionomycin-induced NF-kB signal in 697 B cells; 697 B-cell NF-kB luciferase reporter, 16 h; inhibition, % at 4 µM; 0.33% of 330,000 active; in the data active = inhibition above about 35%
# Jurkat NFkB inh – lowers PMA/ionomycin-induced NF-kB signal in Jurkat cells; PMA/ionomycin-induced NF-kB luciferase reporter, luminescence; inhibition, % at 4 µM; 0.53% of 330,000 active; AID 435003; in the data active = inhibition above about 50%
# Gli-Sufu antag – antagonists of Gli-Sufu signaling. Sufu-KO-LIGHT fibroblasts, Gli luciferase reporter luminescence. inhibition, % at 5 µM. 0.74% of 340,000 active. AID 588413;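 active = inhibition above about 55%, limit read from the data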;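 note: 0% = DMSO-treated cells and 100% = wells with medium but no cells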
# VP16 Luc counter – counter-screen for COUP-TFII antagonists: inhibitors of VP16 | AID 687007 | inhibition, % at 8.5 µM | HEK293 Gal4-VP16 luciferase reporter, luminescence | shares compounds with COUP-TFII inh | 25% of 2,500 active; in the data active = inhibition above about 13%
# COUP-TFII conf – confirmation of human COUP-TFII (NR2F2) inhibitors; 45% of 2,500 active; inhibition, % at 8.5 µM; AID 687008; shares compounds with COUP-TFII inh; HEK293 NGFI-A luciferase reporter, luminescence;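 active = mean inhibition over three repeats above a set limit taken from the earlier primary screen, cut at about 38% in these data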;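 note: 100% = cells given the luciferase reporter alone without the COUP-TF2 vector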
# An asterisk follows results filed as active; x = no result shown.
SMILES,COUP-TFII inh,GalR3 antagonist,697 NFkB inh,Jurkat NFkB inh,Gli-Sufu antag,VP16 Luc counter,COUP-TFII conf
COc1ccc(-c2csc3ncnc(NCCCO)c23)cc1,44*,-3,-21,27,-2,14*,24
O=S(=O)(Nc1nc2ccccc2nc1N1CCc2ccccc2C1)c1ccc(Br)cc1,-39,-9,x,x,-64,x,x
CNC(=S)N/N=C/c1c(C(=O)OC)cnn1-c1ccc(F)cc1F,36,-6,-32,2,7,x,x
COC(=O)[C@]12CCCCC=C1N(Cc1ccc(OC)cc1)C(=O)[C@@H]2CC(=O)NCC1CCCCC1,13,x,x,x,x,x,x
C=CCN1[C@H](Cc2ccccc2)COc2cc(F)ccc2S1(=O)=O,10,x,x,x,x,x,x
COc1ccccc1OCC(=O)Nc1ccc(NC(=O)COc2ccccc2OC)cc1,5,-3,0,10,-7,x,x
CCc1c(-c2ccccc2OC)ncn1Cc1cccc(-c2ccccc2)c1,51*,-6,x,x,x,6,16
O=C(c1cccc(F)c1)N(Cc1ccccn1)CC1CCCO1 (stereo not given),-7,x,x,x,x,x,x
COc1ccc(N2CCN(Cc3nc4c(c(=O)n(C)c(=O)n4C)n3CC(C)=O)CC2)cc1,17,-7,-15,10,-2,x,x
O=C(CNCc1ccccc1[N+](=O)[O-])N1CCC2(CC1)OCCO2,-31,x,x,x,x,x,x
Cc1cc(C)cc(NC(=O)OC2CC3CC2[C@H]2CCCCN2[C@H]3Cc2ccccc2)c1 (stereo not given in full),-20,x,x,x,x,x,x
Cc1ccccc1CN1CCCCC(NC(=O)c2ccc(COc3ccccc3)cc2)C1=O (stereo not given),68*,x,x,x,x,1,49*
CCOCc1nc(N)nc(N)c1-c1cccc(Cl)c1,57*,-5,x,x,x,-11,-4
COC(=O)C1CN(Cc2ccc(OC)cc2)CCS(=O)(=O)N1Cc1ccccc1 (stereo not given),21,x,x,x,x,x,x
O=C1/C(=C\c2ccc(Cl)c(Cl)c2)CN(C(=O)CCN2CCOCC2)C/C1=C/c1ccc(Cl)c(Cl)c1,85*,-3,x,x,10,92*,106*
COc1cccc(CNS(=O)(=O)c2cc3c(cc2Br)CC(C)N3C(C)=O)c1 (stereo not given),1,x,x,x,x,x,x
Cc1cc(C)cc(Oc2ccc(N)cc2)c1,51*,-4,-10,12,1,20*,24
O=C1C(NC(=O)C(F)(F)Br)CCCCN1Cc1cccc(C(F)(F)F)c1 (stereo not given),19,x,x,x,x,x,x
Clc1ccc(-n2ncc3c(NCc4ccccn4)ncnc32)cc1,-31,-5,-52,-50,-65,x,x
COc1cc(/C=C/c2ccc3cccc(O)c3n2)cc(Br)c1OC,-16,-7,-202,7,-23,x,x
Cc1ccc(C(=O)NC2CCCCN(C(C)C)C2=O)cc1 (stereo not given),5,x,x,x,x,x,x
O=c1ccn([C@@H]2O[C@H](CNCc3ccc(-c4cc(C(F)(F)F)ccc4Cl)o3)[C@@H](O)[C@H]2O)c(=O)[nH]1,-5,2,x,x,4,x,x
C=C(C)CC1(NC(C)c2ccccc2)CCCCC1 (stereo not given),41*,-4,9,12,37,-11,-3
CCN1/C(=C/c2ccc3cc(C)ccc3[n+]2C)Sc2ccc3sccc3c21,38*,-2,x,x,86*,5,12
COc1ccc(CCC(=O)Nc2ccc(C)c(S(=O)(=O)N(C)C)c2)cc1OC,41*,-3,-35,20,18,1,15
SMILES,COUP-TFII inh,GalR3 antagonist,697 NFkB inh,Jurkat NFkB inh,Gli-Sufu antag,VP16 Luc counter,COUP-TFII conf
O=C(Nc1ccc(CN2CCOCC2)cc1)c1ccc(-c2cccc(Cl)c2)o1,62*,2,-27,19,14,-18,-6
COc1cccc(CN2C(=O)C(C)N(C(=O)c3ccccc3)c3ccccc32)c1 (stereo not given),54*,-11,-14,9,-13,0,30
Cc1ccc2nc(-c3ccccc3)cn2c1,53*,-5,-7,46,18,-5,21
O=C(NNC1=Nc2ccccc2SC1)c1ccccc1F,38*,-4,-54,5,-18,-39,9
Cc1ccc(S(=O)(=O)N2CCCCC2)cc1NC(=O)c1ccc2c(=O)n3c(nc2c1)CCCCC3,43*,-5,18,7,x,-3,14
COc1ccc(/C=C/C(=O)Nc2ccccc2C)cc1S(=O)(=O)N1CCOCC1,48*,-7,-85,-4,-13,-80,-20
Cn1c(SCC(=O)NCCc2ccccc2)ncc(C(=O)Nc2ccccc2)c1=O,54*,-4,4,6,8,4,1
CCOc1ccc(-n2c(SCC(=O)Nc3ccc(S(=O)(=O)Nc4nccs4)cc3)nnc2-c2ccccc2)cc1,14,x,x,x,x,x,x
O=C(Nc1ccc2ccccc2c1)c1ccccc1Cl,-54,-6,x,x,x,x,x
CC(C)(C)C(=O)Nc1ccc(-c2cc3cc(Cl)ccc3o2)cc1,53*,-2,-123,-88,1,-154,-22
O=C(CC1CCCC1)N1CC[C@H]2[C@H](CCCN2Cc2ccccc2)C1,-8,x,x,x,x,x,x
O=C1Nc2ccc(S(=O)(=O)NCCCO)c3cccc1c23,8,-1,-3,-4,-8,x,x
O=C(C1CCCN(S(=O)(=O)c2cccc3nsnc23)C1)N1CCc2ccccc2C1 (stereo not given),41*,1,17,-6,11,-6,2
CC1C/C(=C\c2cccnc2)C(=O)/C(=C/c2cccnc2)C1 (stereo not given),96*,-10,x,x,-6,91*,105*
